CHX counter: counter-screen for Shiga toxin inhibitors: cycloheximide protein synthesis inhibition; AID 2314; cell reporter, cycloheximide protein synthesis inhibition counterscreen; 300,000 tested, 12% active; max response, %; in the data active means max response mostly above about 13%, no sharp cut-off; inactive means mostly below about 14%; further: read at 38.3 µM for the half of the compounds with a filed dose; 0% is about no effect
Shiga inhibitor: inhibitors of Shiga toxin in Vero cells; inhibition, % at 38.7 µM; 290,000 tested, 9.2% active; Vero cells, Shiga toxin protein synthesis inhibition reporter; AID 2315; in the data active means inhibition mostly above about 28%, no sharp cut-off; inactive means mostly below about 43%; further: 0% is about no effect
AMA1 RON2 block: inhibitors of Plasmodium falciparum AMA1-RON2 interaction | AlphaScreen AMA1-biotinylated RON2 peptide binding | Potency, µM (highest dose often 58.2 µM), for inactives: top-dose activity change, negative = inhibition, usual class: inhibitors | 360,000 tested, 0.2% active | AID 720542; active means well fitted inhibition curve with a large enough effect; inconclusive means small, poorly fitted or top-dose-only effect; inactive means no such curve, though single readings can be large or run the other way;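 further: potency means the concentration at half of the fitted maximal effect; 0% = vehicle wells and -100% = peptide control; nearly all actives have a fitted effect of over 45% in size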
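AMA1 (3D7) with his tag at 25 nM final met compounds first, then biotinylated RON2 peptide at 25 nM; detection used donor plus acceptor beads, 10 µg/mL apiece, read by AlphaScreen after 30 min at room temperature.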
Marburg entry inh: blocks Marburg virus binding to or entry into cells; Marburg virus pseudotyped entry inhibition, cell reporter; Potency, µM (doses to about 37.8 µM), for inactives: top-dose activity change, negative = inhibition, usual class: inhibitors; 300,000 tested, 1.8% active; AID 540276; calls by dose curve; tested in HEK293 cells; further: potency means the concentration at half of the fitted maximal effect; on the % scale 0 is the no-effect control and ±100 the full control effect
Lassa entry inh: Lassa virus entry inhibition | Lassa virus pseudotype entry inhibition, cell reporter | Potency, µM (series often up to 37.9 µM), inactives show at the highest dose activity change, negative = inhibition, hits mostly inhibitors | 300,000 tested, 1.2% active | AID 540256; calls by dose curve; tested in HEK293 cells; further: potency means the concentration at half of the fitted maximal effect; on the % scale 0 is the no-effect control and ±100 the full control effect; nearly all actives have a fitted effect of over 50% in size
Active calls of the source: *; [ ] = another dose, or the depositor's remark. Only a selection was taken, and hits are over-represented in it overall.

For Cc1cccc(C=NOCCc2ccccc2)n1 the results were AMA1 RON2 block 24%, Marburg entry inh -1% and Lassa entry inh -5%.
CCN(CC)CC(=O)c1ccc(-c2ccccc2)cc1 was read as CHX counter 18, Shiga inhibitor 20, AMA1 RON2 block 22%, Marburg entry inh 8% and Lassa entry inh 1%.
`CCC(=O)c1cc2c(cc1NC(=O)c1ccccc1)OCCO2` gave CHX counter 1, Shiga inhibitor -2, AMA1 RON2 block -1%, Marburg entry inh 3% and Lassa entry inh -11%.
Screening Cn1c(N=NC(=O)c2ccccc2)c(O)c2ccccc21 returned CHX counter 43*, Shiga inhibitor 33*, AMA1 RON2 block -29%, Marburg entry inh inconclusive and Lassa entry inh inconclusive.
Cc1ccc(N/N=C2/CCCNC2=O)cc1 was read as CHX counter 11, Shiga inhibitor 40, AMA1 RON2 block -1%, Marburg entry inh 5% and Lassa entry inh -3%.
`COc1ccc(N2COC3c4cccc5cccc(c45)C32)cc1` (stereo not given) gave CHX counter 24*, Shiga inhibitor 45*, AMA1 RON2 block -28%, Marburg entry inh -37% and Lassa entry inh -18%.
`Cc1cc(OCc2nc(-c3cccnc3)no2)c(C)cc1Br` gave CHX counter -3, Shiga inhibitor 7, AMA1 RON2 block 2%, Marburg entry inh 4% and Lassa entry inh 14%.
CCC(=O)NCCc1nc2cc(NC(=O)c3cccs3)ccc2n1C was read as CHX counter 17*, Shiga inhibitor 48*, AMA1 RON2 block -3% and Marburg entry inh inconclusive.
CNc1sc(C(=O)c2ccc(F)cc2)c(N)c1-c1nc2ccccc2s1 was read as CHX counter 29*, Shiga inhibitor 38, AMA1 RON2 block -1%, Marburg entry inh -21% and Lassa entry inh 0%.
`COc1ccc(/C=C(/NC(=O)c2ccccc2)c2nc3ccccc3[nH]2)cc1OC` gave CHX counter 24, Shiga inhibitor -10, AMA1 RON2 block 21%, Marburg entry inh 1% and Lassa entry inh inconclusive.
`O=C(O)CCc1ncc(C(F)(F)F)cc1Cl` gave CHX counter -2, Shiga inhibitor -6, AMA1 RON2 block inconclusive, Marburg entry inh 19% and Lassa entry inh 12%.
For CCN(c1ccc(OC)cc1)S(=O)(=O)c1nnc(NC(=O)c2ccc(C)cc2)s1 the results were CHX counter 1, Shiga inhibitor 6 and AMA1 RON2 block 8%.
`Cc1nnc(SCC(=O)Nc2ccccc2)c2ccccc12` gave CHX counter 48*, Shiga inhibitor 46*, AMA1 RON2 block 3%, Marburg entry inh -4%[46.1 µM] and Lassa entry inh -19%.
`COC(=O)CC=C[C@@H](C)[C@H](OC)c1cc(OC)ccc1Br` gave Marburg entry inh 3%[14.2 µM].
For Cc1nn(-c2ccccc2)c(C)c1/C=N/NC(=O)c1cc(-c2cccs2)[nH]n1 the results were CHX counter 5, Shiga inhibitor -9, AMA1 RON2 block 22%, Marburg entry inh inconclusive and Lassa entry inh inconclusive.
For Cc1ccc(NC(=O)c2nnn(-c3cc(C)cc(C)c3)c2N)cc1 the results were CHX counter 38*, Shiga inhibitor 130*, AMA1 RON2 block -4%, Marburg entry inh inconclusive and Lassa entry inh 2%.
Screening CC(Sc1nc2ccccc2o1)C(=O)O (stereo not given) returned CHX counter 37*, Shiga inhibitor 79*, AMA1 RON2 block -3%, Marburg entry inh inconclusive and Lassa entry inh -3%.
For Cc1cc2c(cc1S(=O)(=O)CCC(=O)N1CCCCC1C)OCC(=O)N2 (stereo not given) the results were Lassa entry inh -29%[46.1 µM].
Screening COC(=O)c1ccc(NC(=O)Nc2ccccc2C)cc1 returned CHX counter 23*, Shiga inhibitor 73*, AMA1 RON2 block -16%, Marburg entry inh inconclusive and Lassa entry inh 22%.
For CCC(=O)Nc1cccc(-c2ccc(N3CCC(C)CC3)nn2)c1 the results were CHX counter 45*, Shiga inhibitor 64* and AMA1 RON2 block 5%.
`O=C(Nc1cc(N2CCOCC2)ncn1)c1ccc(F)cc1` gave CHX counter 33*, Shiga inhibitor 75*, AMA1 RON2 block 255%, Marburg entry inh inconclusive and Lassa entry inh inconclusive.
Cc1ccc(OCCC(=O)OCC(=O)NC(=O)c2ccccc2)cc1 was read as AMA1 RON2 block -4%, Marburg entry inh 1%[46.1 µM] and Lassa entry inh -17%.
CN(C)c1nc2ccccc2n(C)c1=O was read as CHX counter 4, Shiga inhibitor -4, AMA1 RON2 block 4%, Marburg entry inh 21%[46.1 µM] and Lassa entry inh 10%[46.1 µM].
Screening Oc1ccccc1-c1cc(-c2ccc3c(c2)OCCO3)n[nH]1 returned CHX counter 32*, Shiga inhibitor 47, AMA1 RON2 block 15%, Marburg entry inh inconclusive and Lassa entry inh inconclusive.
`Cc1ccc(S(=O)(=O)NC(=O)C2(C)CCN2C(=O)c2ccccc2)nc1` (stereo not given) gave AMA1 RON2 block 76%.
Screening O=C(/C=C/c1ccccc1)c1ccc2c3c(cccc13)CC2 returned CHX counter 30*, Shiga inhibitor 74*, AMA1 RON2 block inconclusive, Marburg entry inh inconclusive and Lassa entry inh inconclusive.
COc1ccc(CC(=O)N2CCCc3ccccc32)cc1 was read as CHX counter 54*, Shiga inhibitor 99*, AMA1 RON2 block 8%, Marburg entry inh -18% and Lassa entry inh 1%.
For O=C(CSc1nnc(-c2c[nH]c3ccccc23)n1CC1CCCO1)Nc1ccc2c(c1)OCCO2 (stereo not given) the results were CHX counter 7, Shiga inhibitor -4, AMA1 RON2 block -9%, Marburg entry inh 3% and Lassa entry inh -10%.
Screening COc1ccc(-n2ncc(N(C)n3cccc3)c(Cl)c2=O)cc1 returned CHX counter 28*, Shiga inhibitor 87*, AMA1 RON2 block -4%, Marburg entry inh inconclusive and Lassa entry inh inconclusive.
For CCOc1ccc(C(=O)N2CCCC(c3nc(-c4cccs4)no3)C2)cc1 (stereo not given) the results were CHX counter 28*, Shiga inhibitor 33*, AMA1 RON2 block -12%, Marburg entry inh -4% and Lassa entry inh inconclusive.
N#Cc1ccsc1NC(=O)COC(=O)c1ccc(NC(N)=O)cc1 was read as CHX counter 41*, Shiga inhibitor 92*, AMA1 RON2 block -2%, Marburg entry inh inconclusive and Lassa entry inh inconclusive.
For CCN(CC)CC(O)Cn1c2ccccc2c2ccccc21 (stereo not given) the results were CHX counter 8, Shiga inhibitor -33, AMA1 RON2 block 1%, Marburg entry inh 13µM* and Lassa entry inh inconclusive.
Screening Cc1nc(N)sc1-c1csc(Nc2cccc(O)c2)n1 returned CHX counter 14*, Shiga inhibitor 30, AMA1 RON2 block 33%, Marburg entry inh 15% and Lassa entry inh 1%.
CC(C)Oc1cccc(C(=O)Nc2nnc([C@@H]3C[C@H](O)[C@@H](CO)O3)s2)c1 was read as AMA1 RON2 block 2%.
CCCC[C@H]1COCCS(=O)(=O)N1Cc1cccc([N+](=O)[O-])c1 was read as CHX counter -2, Shiga inhibitor -17 and AMA1 RON2 block -9%.
